# Screens: PubChem, several laboratories
# M18AAP inhibitor = blocks P. falciparum M18 aspartyl aminopeptidase | 290,000 tested, 1.2% active | recombinant PfM18AAP, H-Glu-NHMec fluorogenic cleavage | inhibition, % at 7.35 µM;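 active = inhibition above the campaign mean inhibition over all tested compounds plus 3 SD, cut at about 28% in these data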;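 note: 0% = plate median of test compound wells and 100% = 2 mM ZnCl2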
# HDAC3 inh = human HDAC3 inhibition. O15379. recombinant HDAC3, fluorogenic peptide/trypsin coupled, fluorescence. inhibition, % at 8.3 µM. 320,000 tested, 0.15% active; in the data active = inhibition above about 26%, passing the limit was not always enough
# p97 ATPase inh = blocks human p97 ATPase activity; recombinant p97 ATPase, Kinase-Glo ATP luminescence, 3 h; 220,000 tested, 0.42% active; P55072; AID 1481; inhibition, % at 8 µM; in the data active = inhibition above about 15%;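 note: 0% = DMSO vehicle and 100% = wells lacking enzyme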
# SUMO HTRF inh = SUMOylation inhibition. 290,000 tested, 0.36% active. inhibition, % at 35 µM. HTRF SUMOylation assay, SAE1/SAE2 + UBC9, in vitro. AID 2006; in the data active = inhibition above about 50%, passing the limit was not always enough
# Target sequence (P63279 whole entry, looked up): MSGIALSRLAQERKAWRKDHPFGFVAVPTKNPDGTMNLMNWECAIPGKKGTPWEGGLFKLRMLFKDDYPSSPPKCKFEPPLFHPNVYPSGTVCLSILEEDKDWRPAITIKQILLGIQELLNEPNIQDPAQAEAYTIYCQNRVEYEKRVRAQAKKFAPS
# G6PDH counter = L. mesenteroides G6PDH inhibition counter-screen | Purified L. mesenteroides G6PDH, diaphorase/resazurin coupled fluorescence, 45 min | inhibition, % at 5 µM | 200,000 tested, 0.12% active | AID 1020; in the data active = inhibition above about 50%
# PHOSPHO1 block = PHOSPHO1 (human) inhibition. recombinant PHOSPHO1, absorbance phosphatase assay. inhibition, % at 13.3 µM. 290,000 tested, 1.1% active. AID 1565; in the data active = inhibition above about 60%
# Target sequence (Q8TCT1 whole entry, looked up): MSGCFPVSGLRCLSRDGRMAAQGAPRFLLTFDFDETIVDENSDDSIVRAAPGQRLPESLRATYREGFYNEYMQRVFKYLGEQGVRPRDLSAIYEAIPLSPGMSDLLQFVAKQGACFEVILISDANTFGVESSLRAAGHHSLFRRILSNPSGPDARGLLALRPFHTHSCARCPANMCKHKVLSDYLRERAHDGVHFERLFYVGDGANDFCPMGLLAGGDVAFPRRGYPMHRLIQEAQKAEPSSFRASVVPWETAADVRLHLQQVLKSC
# * hit, by the source's call; ? = inconclusive; . = not tested or not shown. Most compounds without a hit are left out; they make up all but 2.5% or so of the library.
SMILES,M18AAP inhibitor,HDAC3 inh,p97 ATPase inh,SUMO HTRF inh,G6PDH counter,PHOSPHO1 block
O=C(Cc1ccc(Cl)cc1)Nc1cc(Cl)ccn1,.,-10,.,.,.,.
Nc1nc(N2CCN(c3cccc(Cl)c3)CC2)n[nH]1,0,2,2,-12,8,0
O=C1C(Nc2ccccc2)=C(N2CCCCC2)C(=O)c2ccccc21,1,-2,2,38,57*,50
CCOC(=O)CSC1=C(C#N)C(=O)NC(c2ccc(OC)c(OC)c2)S1 (configuration not stated),3,5,5,-26,-1,98*
COc1ccc(Cl)cc1-c1n[nH]c(=S)n1C1CCCCC1,-5,2,0,-6,0,97*
COc1ccc(N2CSC3=C(C#N)C(c4cccc(OC)c4OC)CC(=O)N3C2)cc1 (configuration not stated),28*,56*,5,13,33,83*
CCN(C(=O)CCc1nnc2ccc(NCc3ccco3)nn12)c1ccccc1,29*,0,.,-12,.,-89
Cc1ccc(C(=O)CSc2nc(O)cc(=O)[nH]2)cc1C,-2,30*,.,10,.,50
COC(=O)C1=C(C(=O)OC)SC(=C2C(=S)C(C)(C)N(C(=O)CC(C)C)c3ccccc32)S1,-16,?,1,-18,-6,84*
CCn1ccnc1CN(C)C(=O)C1CCC(=O)N(Cc2cccc(F)c2)C1 (configuration not stated),-6,-1,.,5,.,40
CC1=C(C(=O)Nc2cccc(C(=O)N3CCC(C(N)=O)CC3)c2)SCCO1,-1,8,.,-1,.,26
CCOC(=O)c1sc2cc([N+](=O)[O-])cc(SCC(C)C)c2c1N,-13,-1,1,18,2,64*
Cc1cccc(N(CC(=O)NC(C)C)C(=O)CCC(=O)Nc2nccs2)c1,4,8,.,2,.,35
CCCNC(=S)NNC(=O)c1cccs1,27,0,1,10,3,40
COc1ccc(N2CCN(C(=O)CN(c3cccc(Br)c3)S(C)(=O)=O)CC2)cc1,-3,2,4,-7,-1,-29
CCOc1cc(C2CC(=O)N3CN(C4CCCCC4)CSC3=C2C#N)ccc1O (configuration not stated),31*,?,8,13,-26,42
COc1cc(OC)cc(C(=O)NCCCNC(=O)c2ccccn2)c1,0,7,.,-2,.,11
CCOc1cc(C2CC(=O)NC(SCC)=C2C#N)ccc1O (configuration not stated),3,5,-4,-11,-1,-9
COc1cc(C(=O)Nc2ccncc2)cc(OC)c1OC,6,0,-4,16,1,-6
Cc1cc2oc(=O)cc(CN3CCCCC3)c2cc1O,-1,1,.,9,.,61*
O=C(Nc1n[nH]c(C(F)(F)F)n1)C1CC1,-13,-5,-2,-6,1,15
COCC(C)N1C(=O)Cc2c1nc(N)c1c(N)nc(N3CCN(c4ccccc4F)CC3)c(C#N)c21 (configuration not stated),-1,-10,9,97,2,5
Cc1ccc(Nc2nnc(SCC(=O)NCC3CCCO3)s2)cc1C (configuration not stated),.,-11,.,.,.,.
COc1ccc(NS(=O)(=O)c2ccc(N3CCCC3)c(NC(=S)Nc3cccc(S(=O)(=O)N(C)C)c3)c2)cc1,22,-2,9,7,-16,64*
O=C1CC[C@@H](CN(Cc2ccccc2)Cc2cn[nH]c2-c2cc3ccccc3o2)N1,3,10,0,14,13,32
SMILES,M18AAP inhibitor,HDAC3 inh,p97 ATPase inh,SUMO HTRF inh,G6PDH counter,PHOSPHO1 block
CC(=O)c1coc2c1cc(O)c1ccccc12,4,-3,-1,7,28,64*
COCC(=O)N(Cc1cc2cccc(C)c2[nH]c1=O)c1ccccc1,5,6,.,8,.,.
FC(F)(F)c1ccccc1NC(=S)Nc1cccc2cnccc12,7,.,5,95,20,32
CCCNCC(O)Cn1c2ccccc2n2c(=O)cc(C)c(C#N)c12 (configuration not stated),16,-3,3,-1,-20,7
Cc1cccc(NC(=O)c2ccc(N3C(=O)C4CCCCC4C3=O)cc2)c1C (configuration not stated),0,-10,.,3,.,22
CC(CNC(=O)c1ccc(OC2CCN(Cc3ccccn3)CC2)cc1)c1ccccc1 (configuration not stated),-8,-1,.,8,.,15
O=C(O)c1c(C(=O)O)c(-c2ccc(F)cc2)n2c1CCC2,-2,-2,.,5,.,42
O=C(CC1(CC(=O)N2CCOCC2)CCCC1)Nc1ccc(F)cc1,.,4,.,.,.,.
O=c1cnnc(N/N=C/c2c[nH]c3ccccc23)[nH]1,29*,4,2,6,3,-5
O=C(O)c1cccc(-n2c(O)c(C=C3N=c4ccccc4=N3)sc2=S)c1,31*,10,7,13,.,10
CCOC(=O)CSc1nc2c(c(=O)[nH]c(=O)n2C)n1C/C=C(/C)Cl,10,-1,4,27,3,81*
CCn1c(COc2ccc(C)cc2)nnc1SCc1nc2ccccc2[nH]1,-4,-6,-12,12,1,94*
Cc1nc2ccc(NC(=O)NCc3ccco3)cc2s1,16,2,5,67*,-9,17
Cc1cccc(N=C2Sc3nc4c(C)c(C)ccc4cc3CN2CCN2CCOCC2)c1,-1,?,-2,-8,-2,81*
Oc1c(C(c2ccccc2)N2CCN(Cc3ccccc3)CC2)sc2ncnn12 (configuration not stated),29*,.,-13,-3,6,0
COc1ccc(NC(=S)Nc2ccc3nccnc3c2)cc1,16,3,-3,93,15,-10
CCn1c(=O)n(CC)c2cc(N3CCCC3)c(NC(=O)c3cc(Cl)ccc3OC)cc21,4,-6,.,-19,.,4
COc1ccc(CCC(=O)OCC(=O)NCc2ccccc2)cc1,.,6,.,.,.,.
CCOC(=O)c1ccc(-c2ccc(/C=N/NC(=O)Cc3nnc(N)s3)o2)cc1,29*,-5,3,-28,.,19
COc1ccc(Nc2cccccc2=O)cc1,0,8,1,12,4,62*
Cc1nc(N2CCCCC2)c2sc(=S)n(C)c2n1,1,5,-4,-3,-31,14
CC(C)C(NC(=O)OCc1ccccc1)C(=O)NC(Cc1ccc(O)cc1)C(=O)O (configuration not stated),-6,-5,.,19,.,40
O=C(CC1SC(N2CCCCC2)=NC1=O)Nc1cccc(C(=O)Nc2ncccc2O)c1 (configuration not stated),.,65*,.,.,.,.
